The values that follow come from PubChem BioAssay (Tox21).

“And” between values parts separate entries of the source, which are not always exact repeats. Identical values can stand only once. Records with an inconclusive call do not appear. A structure can be active in one record and inactive in another. The source made the active and inactive calls. Unless noted, calls come from the whole dose curve; as a rule, active = well fitted curve in the direction sought with a large enough effect in the repeat runs; inconclusive = weak or mixed curves; inactive = no such curve, though single readings can be large; an effect the other way counts as inactive or inconclusive.

A short description of experiment [1]: qHTS assay to identify small molecule HDAC inhibitors (AID 1259364). Note: top concentration of the series differs between compounds; nearly all actives have a fitted effect of over 45% in size. The essentials: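 Homogeneous cell-based luminescent assay of endogenous class I/II HDAC activity; HCT-116 cells, 2 h compound exposure, 30 min HDAC-Glo development at RT.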
The nature of experiment [2]: qHTS assay to identify small molecule HDAC inhibitors - cell viability counter screen (AID 1259365). Note: series mostly up to about 92 µM; nearly all actives have a fitted effect of over 50% in size. In outline: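 Measured quantity is CellTiter-Glo luminescence from wild-type HCT-116 cells after compound incubation of 2hr at 37C, 5% CO2; reagent developed 30min at room temperature.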
Background: In qHTS, concentration-response curves come from the screen itself.

Experiment [3] can be described thus: qHTS assay to identify small molecule agonists of the sonic hedgehog signaling (Shh) pathway - cell viability counter screen (AID 1259366). Note: nearly all actives have a fitted effect of over 50% in size. In outline: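 In quantitative high-throughput format, 3T3 Gli1-Luc cells were exposed to compounds for 24hr and multiplexed for viability using CellTiter-Fluor, incubated 1hr at 37C before the fluorescence read.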
A short description of experiment [4]: qHTS assay to identify small molecule agonists of the sonic hedgehog signaling (Shh) pathway (AID 1259368; calls by dose curve;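 note: NIH/3T3-derived 3T3Gli1-Luc cells carrying a stable Gli1-driven firefly luciferase reporter; series mostly up to about 92 µM; nearly all actives have a fitted effect of over 15% in size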). In outline: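 Steps: seed 3T3 Gli1-Luc cells, incubate 4 hr at 37 C, pin-transfer compounds in DMSO alongside a positive control, incubate 24 hr, add luciferase detection reagent, wait 30 min at room temperature, read luminescence.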
Experiment [5] can be described thus: qHTS assay to identify small molecule antagonists of the sonic hedgehog signaling (Shh) pathway (AID 1259369; calls by dose curve; note: nearly all actives have a fitted effect of over 45% in size; note: potency is the fitted concentration of half-maximal effect). The essentials: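 Inhibition of Shh signalling is measured as reduced Gli1-response-element firefly luciferase output in an NIH/3T3-derived stable reporter clone stimulated with conditioned medium for 24hr.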
For experiment [6], the target named is Estrogen receptor beta (Homo sapiens) (UniProt Q92731). In words: qHTS assay to identify small molecule agonists of the estrogen receptor beta (ER-beta) signaling pathway (AID 1259377; active = well fitted activation curve with a large enough effect in the signal ratio in the repeat runs, not every such curve was filed as active; the % refers to the signal ratio). In outline: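 Reporter cells (HEK293T, ER-beta-UAS-bla) receive compounds or DMSO after a 6 hr pre-incubation. They then incubate 16 hr at 37C/5% CO2, and fluorescence from LiveBLAzer B/G substrate is measured after 2 hours at room temperature.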

The target is the same in experiment [7]. In words: qHTS assay to identify small molecule antagonists of the estrogen receptor beta (ER-beta) signaling pathway (AID 1259378; active = well fitted inhibition curve with a large enough effect in the signal ratio in the repeat runs, not every such curve was filed as active; the % refers to the signal ratio). The essentials:
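ER-beta-UAS-bla HEK293T cells in 2% charcoal-stripped FBS medium treated with compound plus 1nM final 17-beta-estradiol for 16 hr at 37C. Beta-lactamase reporter read by FRET substrate fluorescence after 2 hours at room temperature.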

The nature of experiment [8]: qHTS assay to identify small molecule agonists of the androgen receptor (AR) signaling pathway in the presence of an antagonist - cell viability counter screen (AID 1259379).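 Note: MDA-kb2 human breast cancer cells carrying an MMTV luciferase reporter; series mostly up to about 92 µM; nearly all actives have a fitted effect of over 25% in size.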 In outline: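 Fluorescence from CellTiter-Fluor, added after 15 hr and read 1 hr later, gave cell viability. Cells were MDA-kb2 exposed to compounds (15 concentrations) in the presence of 3.0uM nilutamide at 37C, 0% CO2.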

Experiment [9] can be described thus: qHTS assay to identify small molecule agonists of the estrogen receptor beta (ER-beta) signaling pathway - cell viability counter screen (AID 1259380). Note: nearly all actives have a fitted effect of over 30% in size. In outline:
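Same-well viability counter screen. Cells: ER-beta-UAS-bla HEK293T, plated 6 hr before compound, in 2% charcoal-stripped FBS. Compound exposure 16 hr, 37C; viability by CellTiter-Glo luminescence after 30 min at room temperature.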

A short description of experiment [10]: qHTS assay to identify small molecule antagonists of the estrogen receptor beta (ER-beta) signaling pathway - cell viability counter screen (AID 1259382). Note: series mostly up to about 92 µM; nearly all actives have a fitted effect of over 55% in size. In outline: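 Following a 6 hr plating period, HEK293T cells carrying a UAS-driven beta-lactamase reporter under ER-beta control received compounds and 1nM E2 (final). After 16 hr at 37C and 2 hr substrate loading, CellTiter-Glo luminescence indicated viability.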

Experiment [11] can be described thus: qHTS assay to identify small molecule agonists or antagonists of the thyroid stimulating hormone receptor (TSHR) signaling pathway - wild type cell line counter screen (AID 1259384; calls by dose curve). The essentials:
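Wild-type Hek293 cells, 800/well, 18 h at 37C, then compound with Ro20-1724 for 30 min RT. cAMP by HTRF (cAMP-d2/anti-cAMP cryptate), 1 h RT, fluorescence read. 15 concentrations, triplicates.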

Experiment [12] addresses Thyrotropin receptor (Homo sapiens) (UniProt P16473). In words: qHTS assay to identify small molecule antagonists of the thyroid stimulating hormone receptor (TSHR) signaling pathway (AID 1259385; calls by dose curve; note: nearly all actives have a fitted effect of over 20% in size). In outline:
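TSHR-HEK293 cells (800/well) plated 18 h, then compounds with Ro20-1724 and TSH at 1.5 ng/mL final, 30 min at room temperature. cAMP quantified by HTRF (cAMP-d2/anti-cAMP-cryptate, 1 h); 15 concentrations in triplicate.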

Experiment [13] can be described thus: qHTS assay to identify small molecule antagonists of the estrogen receptor alpha (ER-alpha) signaling pathway using the BG1 cell line in the presence of 0.1 nM 17-beta-estradiol - cell viability counter screen (AID 1259241). Note: nearly all actives have a fitted effect of over 40% in size. The essentials:
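In this screen, hormone-deprived VM7Luc4E2 cells were seeded at 4,000 per well, dosed with compound and 0.1 nM estradiol final, and incubated 22 hr at 37C and 5% CO2; fluorogenic live-cell protease signal reported viability.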

Experiment [14] can be described thus: qHTS assay to identify small molecule antagonists of the androgen receptor (AR) signaling pathway using the MDA cell line in the presence of 0.5 nM R1881 - cell viability counter screen (AID 1259242). Note: nearly all actives have a fitted effect of over 45% in size. In outline: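 Cytotoxicity toward MDA-kb2 cells is measured by CellTiter-Fluor live-cell protease fluorescence after 16 hr compound exposure at 37C in the presence of 0.5 nM R1881 stimulator.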

Experiment [15] in a line: qHTS assay to identify small molecule phospholipidosis (PLD) inducers (AID 1259344; active = well fitted curve in the direction sought with a large enough effect; an effect the other way counts as inactive or inconclusive). The essentials:
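HepG2 cells, 900/well, treated with compound plus LipidTOX Red for 24 h at 37 C; amiodarone positive and DMSO negative controls. Fixed with paraformaldehyde/Hoechst, then high-content imaging scored LipidTOX pit count and integrated intensity per well and per cell.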

The nature of experiment [16]: qHTS assay to identify small molecule antagonists of the sonic hedgehog signaling (Shh) pathway - cell viability counter screen (AID 1259367). Note: nearly all actives have a fitted effect of over 55% in size. The essentials:
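NIH/3T3-derived Gli1-Luc reporter cells, 2,000/well, plated 4 hr before compound addition, then stimulated with conditioned medium for 24 hr at 37C. Viability measured in the same wells by CellTiter-Fluor fluorescence, reagent added at 23 hr for 1 hr.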

Experiment [17] deals with Estrogen receptor (Homo sapiens) (UniProt P03372). In words: qHTS assay to identify small molecule antagonists of the estrogen receptor alpha (ER-alpha) signaling pathway using the BG1 cell line in the presence of 0.1 nM 17-beta-estradiol (AID 1259244). Note: nearly all actives have a fitted effect of over 50% in size. The essentials: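 After 5 days in hormone-depleted medium (charcoal-stripped serum, no phenol red), VM7Luc4E2 cells were seeded, incubated 24 h, then co-treated with compound and 0.1 nM (final) estradiol for 22 h before luminescence detection.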

The target is the same in experiment [18]. Description: qHTS assay to identify small molecule agonists of the estrogen receptor alpha (ER-alpha) signaling pathway in the presence of an antagonist (AID 1259383; calls by dose curve; note: top concentration of the series differs between compounds; nearly all actives have a fitted effect of over 15% in size). The essentials: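 Cells are hormone-deprived for 5 days (charcoal-stripped FBS, no phenol red), plated for 24hr, spiked with 10.0nM ICI-182,780, then dosed at 15 concentrations. After 22hr at 37C, ONE-Glo luminescence reports ERE-luciferase activity.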

Chain of Estrogen receptor beta (Homo sapiens) (Q92731 whole entry, looked up): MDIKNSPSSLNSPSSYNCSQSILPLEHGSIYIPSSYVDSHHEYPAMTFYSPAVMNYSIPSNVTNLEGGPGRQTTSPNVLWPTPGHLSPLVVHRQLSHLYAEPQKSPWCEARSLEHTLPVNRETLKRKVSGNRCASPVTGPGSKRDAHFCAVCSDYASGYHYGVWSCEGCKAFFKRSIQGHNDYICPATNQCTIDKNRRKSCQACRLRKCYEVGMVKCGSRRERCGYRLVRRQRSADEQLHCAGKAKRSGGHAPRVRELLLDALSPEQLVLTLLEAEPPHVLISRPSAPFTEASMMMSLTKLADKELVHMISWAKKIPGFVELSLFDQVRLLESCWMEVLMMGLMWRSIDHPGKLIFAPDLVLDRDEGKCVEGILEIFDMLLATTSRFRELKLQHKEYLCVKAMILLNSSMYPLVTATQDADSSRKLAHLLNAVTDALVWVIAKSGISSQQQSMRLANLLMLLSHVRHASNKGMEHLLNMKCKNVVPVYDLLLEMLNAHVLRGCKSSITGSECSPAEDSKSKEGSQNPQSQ
Chain of Estrogen receptor (Homo sapiens) (P03372 whole entry, looked up): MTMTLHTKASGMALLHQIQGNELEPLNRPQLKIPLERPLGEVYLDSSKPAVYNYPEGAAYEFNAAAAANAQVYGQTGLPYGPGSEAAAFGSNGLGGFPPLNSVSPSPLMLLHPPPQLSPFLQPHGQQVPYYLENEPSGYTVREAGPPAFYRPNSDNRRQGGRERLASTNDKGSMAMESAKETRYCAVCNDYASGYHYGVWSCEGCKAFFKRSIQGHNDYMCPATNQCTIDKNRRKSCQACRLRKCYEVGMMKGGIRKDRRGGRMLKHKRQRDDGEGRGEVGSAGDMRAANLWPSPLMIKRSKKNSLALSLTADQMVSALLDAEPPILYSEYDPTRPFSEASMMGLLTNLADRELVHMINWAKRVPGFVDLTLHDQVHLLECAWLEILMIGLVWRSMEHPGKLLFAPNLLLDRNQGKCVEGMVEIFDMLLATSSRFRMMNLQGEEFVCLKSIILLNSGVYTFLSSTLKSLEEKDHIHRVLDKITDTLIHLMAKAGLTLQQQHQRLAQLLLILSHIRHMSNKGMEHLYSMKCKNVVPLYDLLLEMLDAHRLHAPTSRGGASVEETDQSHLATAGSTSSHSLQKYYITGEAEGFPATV
Chain of Thyrotropin receptor (Homo sapiens) (P16473 whole entry, looked up): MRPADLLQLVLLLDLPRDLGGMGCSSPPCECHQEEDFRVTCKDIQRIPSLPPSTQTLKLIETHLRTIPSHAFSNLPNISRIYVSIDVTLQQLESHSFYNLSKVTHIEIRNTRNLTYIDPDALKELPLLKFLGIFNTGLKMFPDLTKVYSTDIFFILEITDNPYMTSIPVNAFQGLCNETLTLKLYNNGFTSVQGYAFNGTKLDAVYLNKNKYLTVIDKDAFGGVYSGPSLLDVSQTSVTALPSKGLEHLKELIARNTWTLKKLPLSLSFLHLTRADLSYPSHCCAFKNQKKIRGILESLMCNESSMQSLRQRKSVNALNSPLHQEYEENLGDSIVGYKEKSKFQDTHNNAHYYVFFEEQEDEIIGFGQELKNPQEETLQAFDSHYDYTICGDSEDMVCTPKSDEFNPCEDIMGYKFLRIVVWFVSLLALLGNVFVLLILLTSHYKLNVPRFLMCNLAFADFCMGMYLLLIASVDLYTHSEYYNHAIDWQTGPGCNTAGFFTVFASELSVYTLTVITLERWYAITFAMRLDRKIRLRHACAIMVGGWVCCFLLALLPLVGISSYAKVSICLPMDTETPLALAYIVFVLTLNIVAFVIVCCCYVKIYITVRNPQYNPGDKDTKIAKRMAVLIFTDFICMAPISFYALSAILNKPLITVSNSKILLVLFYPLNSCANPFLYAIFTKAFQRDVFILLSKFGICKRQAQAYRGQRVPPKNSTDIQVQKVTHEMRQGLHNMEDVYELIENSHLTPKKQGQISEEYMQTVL

On to `O=C(O)/C=C\C(=O)O`, for which the Potency entry in [1], in experiment [3], in [5], in [7], in experiment [8] and in [9] was “inactive” in each case. Besides, the Potency entry in experiment [10] was “inactive”. In addition, the call in experiment [2], in experiment [4], in experiment [6], in [11] and in experiment [12] was inactive.

Consider `O=C(O)c1cccnc1`, for which the Potency entry in experiment [13], in experiment [14], in experiment [1], in experiment [3], in [5] and in experiment [7] was “inactive” each time. The Potency entry in experiment [8], in [9] and in [10] was “inactive” in each case. The compound was called inactive in [15], in experiment [2], in experiment [4], in experiment [6], in [11] and in [12].

Turning to `CCOc1ccc(NC(=O)CC(C)O)cc1` (centres undefined), the Potency entry in [13], in [14], in experiment [1], in [3], in experiment [16] and in [5] was “inactive” in each case. For the same compound, the Potency entry in [8], in experiment [9] and in [10] was “inactive” throughout. Further, the compound was called inactive in experiment [15], in [2], in experiment [4], in experiment [11] and in experiment [12].

With `C/C=C/c1ccc(OC)cc1`, the Potency result in experiment [13], in experiment [14], in experiment [1], in [3], in experiment [5] and in experiment [7] was “inactive” throughout. The Potency entry in [8], in [9] and in experiment [10] was “inactive” each time. Moreover, the call in experiment [15], in experiment [2], in experiment [4], in [6], in experiment [11] and in [12] was inactive.

As for `CC(=O)OCC(COC(C)=O)OC(C)=O`, the Potency entry in experiment [13], in experiment [14], in [1], in experiment [3], in experiment [16] and in experiment [5] was “inactive” in each case. Also, the Potency result in experiment [7], in [8], in experiment [9] and in experiment [10] was “inactive” each time. Also, the call in [15], in [2], in [4], in experiment [6], in [11] and in experiment [12] was inactive.

On to `CCCCC1C(=O)N(c2ccccc2)N(c2ccccc2)C1=O`, for which the Potency entry in experiment [13], in [14], in experiment [17], in [1], in [3] and in experiment [5] was “inactive” in each case. Moreover, the Potency entry in experiment [7], in experiment [8], in experiment [9], in experiment [10] and in [18] was “inactive” each time. Besides, the compound was called inactive in experiment [15], in experiment [2], in [4], in experiment [6], in experiment [11] and in experiment [12].

As to `O=C(O)C(=O)O`, the Potency entry in experiment [13], in experiment [14], in [1], in [3], in experiment [16] and in [8] was “inactive” in each case. The Potency result in [9] and in [10] was “inactive” throughout. For the same compound, the call in experiment [2], in [4], in [11] and in experiment [12] was inactive. Moreover, the Potency entry in experiment [5] is “inactive and 1.22 µM (active)”.

On to `Cn1c(=O)c2[nH]cnc2n(C)c1=O`, for which the Potency entry in experiment [13], in experiment [14], in [17], in experiment [1], in experiment [3] and in [5] was “inactive” throughout. Besides, the Potency entry in experiment [8], in experiment [9], in experiment [10] and in [18] was “inactive” throughout. The call in experiment [15], in [2], in experiment [4], in [11] and in experiment [12] was inactive.

For `O=C(O)c1cccc([N+](=O)[O-])c1`, the Potency result in experiment [13], in experiment [14], in [1], in experiment [3], in experiment [5] and in experiment [7] was “inactive” each time. In addition, the Potency result in [8], in experiment [9] and in experiment [10] was “inactive” each time. Further, the compound was classed as inactive in experiment [2], in [4] and in experiment [6].
